miR-122 inh: miR-122 suppressors via Renilla sensor increase, primary screen, cell-based, Huh7 psiCHECK-miR122, Renilla luciferase, single point; 48 h; activation, % at 12.5 µM; hit rate 0.14% among 340,000;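 active = mean activation of 30% or more, with every replicate also reaching 30%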;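 note: 0% = median of neutral control wells and 100% = median of positive control wells; higher luciferase signal means stronger suppression of miR-122 activity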
Starred values were filed as active, the others as inactive. Shown is part of a subset that was picked to be rich in hits.

C[C@@H]1CN([C@@H](C)CO)C(=O)c2cc(NC(=O)Nc3ccc(C(F)(F)F)cc3)ccc2O[C@@H]1CN(C)CC1CCCCC1 was read as miR-122 inh 40*.
COc1cccc(-c2cnc3c(c2)C(=O)N([C@H](C)CO)C[C@H](C)[C@H](CN(C)Cc2cccc(C)c2)O3)c1 was read as miR-122 inh 8.
For C[C@H]1CN([C@@H](C)CO)C(=O)c2cccc(NC(=O)C3CCCCC3)c2O[C@@H]1CN(C)Cc1ccc(C(=O)Nc2ccccc2N)cc1 the results were miR-122 inh -13.
Screening COCCNC(=O)C[C@H]1CC[C@@H]2[C@H](COc3ccc(NC(=O)c4cnccn4)cc3C(=O)N2C)O1 returned miR-122 inh 45*.
`C[C@H](CO)N1C[C@H](C)[C@H](CN(C)CC2CCOCC2)Oc2ncc(-c3cncnc3)cc2C1=O` gave miR-122 inh -1.
For C[C@H]1CN([C@@H](C)CO)C(=O)c2cc(C#Cc3ccccc3)cnc2O[C@@H]1CN(C)Cc1ccccn1 the results were miR-122 inh 3.
Screening C[C@@H]1CN([C@H](C)CO)C(=O)c2cc(-c3ccccc3)cnc2O[C@H]1CN(C)C(=O)Nc1ccc2c(c1)OCO2 returned miR-122 inh -5.
`CCOc1ccc(NS(=O)(=O)c2ccc(NC(=S)NC(=O)C(C)C)cc2)cc1` gave miR-122 inh -115.
`O=S(=O)(Nc1ccc2ccccc2c1)c1ccccc1` gave miR-122 inh -170.
For COc1ccccc1C#Cc1ccc2c(c1)O[C@H](CN(C)Cc1ccncc1)[C@@H](C)CN([C@@H](C)CO)S2(=O)=O the results were miR-122 inh -1.
For C[C@H]1CN([C@@H](C)CO)C(=O)c2cc(-c3ccccc3)cnc2O[C@@H]1CN(C)C(=O)Nc1ccc2c(c1)OCO2 the results were miR-122 inh 1.
CNc1nc(NCC2CCCCC2)c2sccc2n1 was read as miR-122 inh 43*.
For CCCN(C)C[C@H]1Oc2ncc(-c3ccccc3OC)cc2C(=O)N([C@@H](C)CO)C[C@H]1C the results were miR-122 inh -4.
For C[C@@H]1CN([C@H](C)CO)S(=O)(=O)c2ccc(/C=C/c3ccccc3)cc2O[C@H]1CN(C)C(=O)c1ccccc1 the results were miR-122 inh -8.
For Cc1ccccc1-c1ccc2c(c1)O[C@H](CN(C)C(=O)Nc1ccccc1)[C@@H](C)CN([C@H](C)CO)S2(=O)=O the results were miR-122 inh -7.
`C[C@H]1CN([C@@H](C)CO)C(=O)c2cc(Br)cnc2O[C@@H]1CN(C)C(=O)c1cccnc1` gave miR-122 inh -1.
O=C(NC(Nc1ncc(S(=O)(=O)c2ccc([N+](=O)[O-])cc2)s1)(C(F)(F)F)C(F)(F)F)c1ccc(Cl)cc1 was read as miR-122 inh 44*.
COc1ccc(S(=O)(=O)N(C)C[C@@H]2Oc3cc(-c4cccc(F)c4)ccc3S(=O)(=O)N([C@H](C)CO)C[C@H]2C)cc1 was read as miR-122 inh 39*.
Screening CCCC(=O)Nc1ccc2c(c1)C(=O)N(C)C[C@@H](OC)[C@@H](C)CN[C@@H](C)CO2 returned miR-122 inh 0.
Screening CCCNC(=O)N(C)C[C@@H]1Oc2ncc(C#CC(C)C)cc2C(=O)N([C@@H](C)CO)C[C@H]1C returned miR-122 inh 4.
Screening CN1C(=O)c2cc(NC(=O)Cc3ccccc3)ccc2OC[C@@H]2O[C@@H](CC(=O)NCC3CC3)CC[C@@H]21 returned miR-122 inh -183.
For Cc1noc(C)c1NC(=O)N(C)C[C@@H]1Oc2cc(C#CCC(C)C)ccc2S(=O)(=O)N([C@H](C)CO)C[C@H]1C the results were miR-122 inh 1.
`C[C@H](CO)N1C[C@H](C)[C@H](CN(C)Cc2ccccn2)Oc2cc(-c3cccnc3)ccc2S1(=O)=O` gave miR-122 inh 8.
C[C@H](O)C#Cc1ccc2c(c1)O[C@@H](CN(C)Cc1cncnc1)[C@@H](C)CN([C@@H](C)CO)S2(=O)=O was read as miR-122 inh 10.
`C[C@@H]1CN([C@H](C)CO)S(=O)(=O)c2ccc(-c3cncnc3)cc2O[C@H]1CN(C)Cc1ccccn1` gave miR-122 inh 6.
For Cc1cccc(S(=O)(=O)C(C#N)c2nc3ccccc3nc2N2CCCC2)c1 (stereo not drawn) the results were miR-122 inh -119.
For COc1ccc(C(C(=O)NC2CCCCC2)N(C(=O)CCl)c2cccc(Cl)c2)cc1 (stereo not drawn) the results were miR-122 inh 55*.
Screening C[C@H](CO)N1C[C@H](C)[C@@H](CN(C)Cc2ccc(C(F)(F)F)cc2)Oc2c(NC(=O)C3CCCCC3)cccc2C1=O returned miR-122 inh -122.
`C[C@H](CO)N1C[C@H](C)[C@@H](CN(C)C(=O)Nc2ccc(F)cc2)Oc2ncc(-c3cccnc3)cc2C1=O` gave miR-122 inh 0.
For CN1C(=O)c2cc(NC(=O)NCc3ccccc3)ccc2OC[C@@H]2O[C@H](CC(=O)NCC3CCCCC3)CC[C@@H]21 the results were miR-122 inh -173.
Screening C[C@@H]1CN([C@H](C)CO)C(=O)c2cc(-c3cccc(F)c3)cnc2O[C@H]1CN(C)CC1CCCC1 returned miR-122 inh 9.
Screening C[C@@H]1CN([C@@H](C)CO)C(=O)c2cc(C#Cc3cccnc3)cnc2O[C@H]1CN(C)S(C)(=O)=O returned miR-122 inh -7.
For COC(=O)[C@@H]1Cc2c([nH]c3ccccc23)C(C)(C)N1C(=O)CCl the results were miR-122 inh 32*.

Screening data from PubChem BioAssay.
